Measurements taken from PubChem BioAssay (EPA / NIEHS).
Calls of active or inactive are those of the source. The calls were made as follows: active = hit-call score of the fitted dose curve at least 0.9, where 1 is the maximum; inactive = score below 0.9.

How the values were obtained:
[1] = read-out: Interleukin-1 alpha (IL1a), IL1A (gene 3552); assay: BSK_KF3CT_IL1a: BioMAP Diversity Plus: KF3CT Assay for Interleukin-1 alpha (IL1a) Biomarker Activity (AID 2283070); settings: primary human keratinocytes with fibroblasts; actives raise or lower the signal
Summary of the method: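 Primary skin co-culture (keratinocytes, foreskin fibroblasts), 24 h exposure; ELISA for IL-1a; bidirectional curve fit vs DMSO.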

[2] = read-out: TIMP metallopeptidase inhibitor 2 (TIMP2), TIMP2 (gene 7077); assay: BSK_KF3CT_TIMP2: BioMAP Diversity Plus: KF3CT Assay for TIMP metallopeptidase inhibitor 2 (TIMP2) Biomarker Activity (AID 2283071); settings: primary human keratinocytes with fibroblasts; actives raise or lower the signal
Summary of the method: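 Measurements come from ELISA detection of TIMP-2 at 24 hours in a dosed human keratinocyte and foreskin fibroblast co-culture. DMSO serves as negative control and baseline.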

[3] = read-out: C-C motif chemokine 2 (Homo sapiens) (UniProt P13500); assay: BSK_KF3CT_MCP1: BioMAP Diversity Plus: KF3CT Assay for Monocyte Chemoattractant Protein 1 (MCP1/CCL2) Biomarker Activity (AID 2283073); settings: primary human keratinocytes with fibroblasts; actives raise or lower the signal
Summary of the method: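 Biomarker MCP-1 is measured by ELISA in primary human keratinocytes co-cultured with foreskin fibroblasts, 24 h after chemical treatment; DMSO serves as the negative control and activity baseline.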

[4] = read-out: Matrix Metallopeptidase 9 (MMP9), MMP9 (gene 4318); assay: BSK_KF3CT_MMP9: BioMAP Diversity Plus: KF3CT Assay for Matrix Metallopeptidase 9 (MMP9) Biomarker Activity (AID 2283074); settings: primary human keratinocytes with fibroblasts; actives raise or lower the signal;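 as to AC50: MMP9 protein level quantified by ELISA in the co-culture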
Summary of the method: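 ELISA read-out of MMP-9 at 24 h post-dosing in a co-culture of human skin keratinocytes and foreskin fibroblasts. Gain or loss of signal was fitted in both directions against DMSO.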

[5] = read-out: urokinase plasminogen activator (uPA), PLAU (gene 5328); assay: BSK_KF3CT_uPA: BioMAP Diversity Plus: KF3CT Assay for urokinase plasminogen activator (uPA) Biomarker Activity (AID 2283075); settings: primary human keratinocytes with fibroblasts; actives raise or lower the signal
Summary of the method: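 Skin co-culture (keratinocytes + foreskin fibroblasts), human primary; 24 h post-dose; uPA by ELISA; gain/loss fit vs DMSO baseline.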

[6] = read-out: CD40, CD40 (gene 958); assay: BSK_LPS_CD40: BioMAP Diversity Plus: LPS Assay for CD40 Biomarker Activity (AID 2283076); settings: primary human HUVEC with PBMC; actives raise or lower the signal
Summary of the method: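 Using a multiplexed primary human co-culture (umbilical vein endothelium plus PBMC), CD40 was read by ELISA 24 h after dosing, with cytotoxicity tracked by sulforhodamine B staining of parallel cultures and activity fitted bidirectionally versus DMSO.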

[7] = read-out: E-selectin (Homo sapiens) (UniProt P16581); assay: BSK_LPS_Eselectin: BioMAP Diversity Plus: LPS Assay for Eselectin Biomarker Activity (AID 2283077); settings: primary human HUVEC with PBMC; actives raise or lower the signal
Summary of the method: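 Dose chemical onto LPS-driven HUVEC/PBMC co-culture; after 24 h, run ELISA for E-selectin; fit up- and down-going responses relative to DMSO control.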

[8] = read-out: Interleukin-8 (IL8), CXCL8 (gene 3576); assay: BSK_LPS_IL8: BioMAP Diversity Plus: LPS Assay for Interleukin-8 (IL8) Biomarker Activity (AID 2283078); settings: primary human HUVEC with PBMC; actives raise or lower the signal
Summary of the method: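 In this LPS system, chemical-treated human umbilical vein endothelium/PBMC co-cultures were harvested at 24 h for IL-8 ELISA.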

[9] = BSK_LPS_SRB: Viability Assessment in the BioMAP Diversity Plus: LPS Assay (AID 2283079); settings: primary human HUVEC with PBMC;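 also: total protein by sulforhodamine B absorbance as a cytotoxicity measure; measured one day after compound addition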
Summary of the method: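 Cytotoxicity endpoint in human endothelial–PBMC co-culture: 24 h exposure, then SRB (0.1%) staining, 560 nm read.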

[10] = read-out: Interleukin-1 alpha (IL1a), IL1A (gene 3552); assay: BSK_LPS_IL1a: BioMAP Diversity Plus: LPS Assay for Interleukin-1 alpha (IL1a) Biomarker Activity (AID 2283080); settings: primary human HUVEC with PBMC; actives raise or lower the signal
Summary of the method: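 Primary human HUVEC and PBMC co-culture stimulated with LPS is dosed and harvested at 24 h. Both increases and decreases in ELISA-measured IL-1a are scored relative to DMSO.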

[11] = read-out: Monocyte Chemoattractant Protein-1 (MCP1), CCL2 (gene 6347); assay: BSK_LPS_MCP1: BioMAP Diversity Plus: LPS Assay for Monocyte Chemoattractant Protein-1 (MCP1) Biomarker Activity (AID 2283081); settings: primary human HUVEC with PBMC; actives raise or lower the signal
Summary of the method: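 Values derive from bidirectional fitting against DMSO of ELISA-measured MCP-1 in a human primary endothelial and mononuclear cell co-culture, 24 h after chemical addition under LPS activation.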

[12] = BSK_LPS_PGE2: BioMAP Diversity Plus: LPS Assay for Prostaglandin E2 (PGE2) Biomarker Activity (AID 2283082); settings: primary human HUVEC with PBMC; actives raise or lower the signal
Summary of the method: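 Primary human endothelial cells and blood mononuclear cells, co-cultured with LPS, receive test chemical; PGE2 ELISA follows at 24 h, with SRB-stained parallel cultures flagging cytotoxicity.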

[13] = read-out: Macrophage colony-stimulating factor (MCSF), CSF1 (gene 1435); assay: BSK_LPS_MCSF: BioMAP Diversity Plus: LPS Assay for Macrophage colony-stimulating factor (MCSF) Biomarker Activity (AID 2283083); settings: primary human HUVEC with PBMC; actives raise or lower the signal
Summary of the method: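 Bidirectional fit versus DMSO of ELISA-measured M-CSF in co-cultured human umbilical vein endothelial cells and PBMC, sampled 24 h after dosing.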

[14] = read-out: Tissue Factor, F3 (gene 2152); assay: BSK_LPS_TissueFactor: BioMAP Diversity Plus: LPS Assay for Tissue Factor Biomarker Activity (AID 2283084); settings: primary human HUVEC with PBMC; actives raise or lower the signal
Summary of the method: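 Read-out: CD142 ELISA, 24 h. System: LPS-driven human endothelial/PBMC co-culture. Analysis: up- or down-signal fitted against DMSO.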

[15] = read-out: Tumor necrosis factor (Homo sapiens) (UniProt P01375); assay: BSK_LPS_TNFa: BioMAP Diversity Plus: LPS Assay for Tumour Necrosis Factor alpha (TNFa) Biomarker Activity (AID 2283085); settings: primary human HUVEC with PBMC; actives raise or lower the signal;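 as to AC50: TNFa protein level quantified by ELISA in the co-culture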
Summary of the method: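 ELISA-based TNFa endpoint in a human endothelial–PBMC co-culture sampled 24 h post-exposure. Curves were fitted in both directions using DMSO as baseline of activity.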

[16] = read-out: Vascular cell adhesion molecule 1 (VCAM1), VCAM1 (gene 7412); assay: BSK_LPS_VCAM1: BioMAP Diversity Plus: LPS Assay for Vascular cell adhesion molecule 1 (VCAM1) Biomarker Activity (AID 2283086); settings: primary human HUVEC with PBMC; actives raise or lower the signal
Summary of the method: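 Measured by ELISA: VCAM-1 in LPS-activated HUVEC/PBMC co-cultures 24 h after treatment. Values reflect bidirectional fitting with DMSO as baseline.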

[17] = read-out: CD38, CD38 (gene 952); assay: BSK_SAg_CD38: BioMAP Diversity Plus: SAg Assay for CD38 Biomarker Activity (AID 2283087); settings: primary human HUVEC with PBMC; actives raise or lower the signal
Summary of the method: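 Measures CD38 on a human endothelial/PBMC co-culture driven by SEB and TSST-1, 24 h after compound exposure, using ELISA with fluorescence detection; DMSO defines baseline for bidirectional curve fitting.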

[18] = read-out: CD40, CD40 (gene 958); assay: BSK_SAg_CD40: BioMAP Diversity Plus: SAg Assay for CD40 Biomarker Activity (AID 2283088); settings: primary human HUVEC with PBMC; actives raise or lower the signal
Summary of the method: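 Endpoint derived by fitting increases or decreases versus DMSO controls. CD40 is detected by fluorescence ELISA in a human vascular co-culture of endothelium and PBMC at 24 h.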

[19] = read-out: CD69, CD69 (gene 969); assay: BSK_SAg_CD69: BioMAP Diversity Plus: SAg Assay for CD69 Biomarker Activity (AID 2283089); settings: primary human HUVEC with PBMC; actives raise or lower the signal
Summary of the method: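 ELISA, fluorescence read-out: CD69 on human umbilical vein endothelial cell + PBMC co-culture, 24 h post-dosing. Gain or loss of signal fitted bidirectionally against DMSO baseline.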

[20] = read-out: Transforming growth factor beta 1 (TGFb1), TGFB1 (gene 7040); assay: BSK_KF3CT_TGFb1: BioMAP Diversity Plus: KF3CT Assay for Transforming growth factor beta 1 (TGFb1) Biomarker Activity (AID 2283072); settings: primary human keratinocytes with fibroblasts; actives raise or lower the signal
Summary of the method: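 TGF-b1 ELISA on a 24 h dosed co-culture of human keratinocytes and foreskin fibroblasts; cytotoxicity tracked in parallel cultures by SRB staining.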

Measured: AC50

Chain of Tumor necrosis factor (Homo sapiens) (P01375 whole entry, looked up): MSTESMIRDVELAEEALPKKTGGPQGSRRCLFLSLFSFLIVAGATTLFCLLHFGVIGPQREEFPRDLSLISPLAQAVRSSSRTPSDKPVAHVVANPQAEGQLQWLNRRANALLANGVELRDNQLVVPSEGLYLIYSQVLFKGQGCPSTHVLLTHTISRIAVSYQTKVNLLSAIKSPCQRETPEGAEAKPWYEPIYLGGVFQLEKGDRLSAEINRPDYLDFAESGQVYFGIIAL
Chain of E-selectin (Homo sapiens) (P16581 whole entry, looked up): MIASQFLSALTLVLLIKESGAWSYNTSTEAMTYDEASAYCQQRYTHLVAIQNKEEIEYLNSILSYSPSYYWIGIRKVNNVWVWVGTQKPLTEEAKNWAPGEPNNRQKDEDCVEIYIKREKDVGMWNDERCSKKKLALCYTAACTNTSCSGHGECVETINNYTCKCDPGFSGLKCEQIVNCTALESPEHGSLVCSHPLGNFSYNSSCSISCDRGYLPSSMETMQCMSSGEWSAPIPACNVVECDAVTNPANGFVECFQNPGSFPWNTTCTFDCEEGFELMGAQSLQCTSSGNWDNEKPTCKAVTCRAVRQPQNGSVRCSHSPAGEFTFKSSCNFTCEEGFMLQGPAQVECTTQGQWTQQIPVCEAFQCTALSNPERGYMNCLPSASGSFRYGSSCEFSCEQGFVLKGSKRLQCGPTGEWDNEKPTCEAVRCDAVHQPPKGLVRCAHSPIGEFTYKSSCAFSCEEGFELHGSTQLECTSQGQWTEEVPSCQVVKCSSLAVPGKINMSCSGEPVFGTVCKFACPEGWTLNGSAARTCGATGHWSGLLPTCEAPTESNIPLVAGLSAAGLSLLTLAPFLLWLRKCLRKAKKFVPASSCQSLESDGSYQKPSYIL

FC(F)(F)C(F)(F)C(F)(F)C(F)(F)C(F)(F)C(F)(F)C(F)(F)Br
inactive: [1] | [2] | [3] | [4] | [5] | [6] | [7] | [8] | [9] | [10] | [11] | [12] | [13] | [14] | [15] | [16] | [17] | [18] | [19]

CCCCOCCOCCOC(=O)CCCCC(=O)OCCOCCOCCCC
inactive: [2] | [20] | [3] | [4] | [6] | [7] | [8] | [9] | [10] | [11] | [12] | [13] | [14] | [16] | [17] | [18]
active: [1] 2.19 µM | [15] 5.67 µM

FC(F)(F)C(F)(F)C(F)(F)C(F)(F)CCI
inactive: [1] | [2] | [3] | [4] | [5] | [6] | [7] | [8] | [9] | [10] | [11] | [12] | [13] | [14] | [15] | [16] | [17] | [18] | [19]

CO[Si](OC)(c1ccccc1)c1ccccc1
inactive: [1] | [6] | [7] | [8] | [9] | [10] | [11] | [12] | [13] | [14] | [15] | [16] | [17] | [18]
active: [2] 30.9 µM | [20] 30.1 µM | [3] 31.6 µM | [4] 31.3 µM

CCCCCCCCCCCCCCCC[N+](C)(C)Cc1ccccc1
inactive: [12]
active: [1] 3.72 µM | [2] 1.9 µM | [20] 1.02 µM | [3] 3.15 µM | [4] 1.76 µM | [6] 13 µM | [7] 4.01 µM | [8] 5.25 µM | [9] 5.2 µM | [10] 9.26 µM | [13] 1.74 µM | [14] 10.7 µM | [15] 3.79 µM | [16] 3.77 µM | [17] 13 µM | [18] 14.7 µM
